# Target: T1, NKX2-6 (Homo sapiens, UniProt A6NCS4 118-204, F151L)
# T1 sequence: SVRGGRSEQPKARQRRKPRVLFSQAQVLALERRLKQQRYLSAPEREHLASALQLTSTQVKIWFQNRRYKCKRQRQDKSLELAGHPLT
# Experiment: PBM; 200 nM protein, PBS
# Settings: dsDNA, one strand shown
row,Sequence,binding signal
1,TCAACTCA,"9.78 upbm affinity estimate (log intensity, higher = more binding, comparable within an allelic series)"
2,ACTTACAT,"9.95 upbm affinity estimate (log intensity, higher = more binding, comparable within an allelic series)"
3,CCCGCGTC,"9.39 upbm affinity estimate (log intensity, higher = more binding, comparable within an allelic series)"
4,ATCCGCAG,"9.47 upbm affinity estimate (log intensity, higher = more binding, comparable within an allelic series)"
5,TAAGAAGA,"9.88 upbm affinity estimate (log intensity, higher = more binding, comparable within an allelic series)"
6,GGCGTTAC,"9.53 upbm affinity estimate (log intensity, higher = more binding, comparable within an allelic series)"
7,AGGGACGA,"9.28 upbm affinity estimate (log intensity, higher = more binding, comparable within an allelic series)"
8,CCGGGTCC,"9.17 upbm affinity estimate (log intensity, higher = more binding, comparable within an allelic series)"
9,GCAGTCCC,"9.32 upbm affinity estimate (log intensity, higher = more binding, comparable within an allelic series)"
10,CCACAGCG,"9.3 upbm affinity estimate (log intensity, higher = more binding, comparable within an allelic series)"
11,GCATCGGC,"9.43 upbm affinity estimate (log intensity, higher = more binding, comparable within an allelic series)"
12,CGCGGTCA,"9.33 upbm affinity estimate (log intensity, higher = more binding, comparable within an allelic series)"
13,CACCGTAG,"9.37 upbm affinity estimate (log intensity, higher = more binding, comparable within an allelic series)"
14,CACACGGA,"9.43 upbm affinity estimate (log intensity, higher = more binding, comparable within an allelic series)"
15,CAGACGGG,"9.37 upbm affinity estimate (log intensity, higher = more binding, comparable within an allelic series)"
16,GGAAAGTA,"9.87 upbm affinity estimate (log intensity, higher = more binding, comparable within an allelic series)"
17,CGGGATCC,"9.34 upbm affinity estimate (log intensity, higher = more binding, comparable within an allelic series)"
18,CTGTGGCC,"9.38 upbm affinity estimate (log intensity, higher = more binding, comparable within an allelic series)"
19,CAGGGACG,"9.43 upbm affinity estimate (log intensity, higher = more binding, comparable within an allelic series)"
20,ATCTTCAC,"9.83 upbm affinity estimate (log intensity, higher = more binding, comparable within an allelic series)"

row,Sequence,binding signal
1,CAGTCTGC,"9.38 upbm affinity estimate (log intensity, higher = more binding, comparable within an allelic series)"
2,AAACACTA,"9.97 upbm affinity estimate (log intensity, higher = more binding, comparable within an allelic series)"
3,ACTACTTA,"10.5 upbm affinity estimate (log intensity, higher = more binding, comparable within an allelic series)"
4,ACACGCGG,"9.38 upbm affinity estimate (log intensity, higher = more binding, comparable within an allelic series)"
5,AGTGGCTA,"9.95 upbm affinity estimate (log intensity, higher = more binding, comparable within an allelic series)"
6,CGGCGTGA,"9.33 upbm affinity estimate (log intensity, higher = more binding, comparable within an allelic series)"
7,CGTCCTGC,"9.34 upbm affinity estimate (log intensity, higher = more binding, comparable within an allelic series)"
8,GCGACAGC,"9.41 upbm affinity estimate (log intensity, higher = more binding, comparable within an allelic series)"
9,CGCTTAAG,"9.9 upbm affinity estimate (log intensity, higher = more binding, comparable within an allelic series)"
10,CATGTGGG,"9.56 upbm affinity estimate (log intensity, higher = more binding, comparable within an allelic series)"
11,AGCTGCAG,"9.44 upbm affinity estimate (log intensity, higher = more binding, comparable within an allelic series)"
12,ACTTGACT,"10.4 upbm affinity estimate (log intensity, higher = more binding, comparable within an allelic series)"
13,GGTGCGAC,"9.43 upbm affinity estimate (log intensity, higher = more binding, comparable within an allelic series)"
14,CCGTAGCA,"9.46 upbm affinity estimate (log intensity, higher = more binding, comparable within an allelic series)"
15,CCCAGCAG,"9.49 upbm affinity estimate (log intensity, higher = more binding, comparable within an allelic series)"
16,CGCTCGGC,"9.38 upbm affinity estimate (log intensity, higher = more binding, comparable within an allelic series)"
17,GCCGATCC,"9.3 upbm affinity estimate (log intensity, higher = more binding, comparable within an allelic series)"
18,ACACCCGT,"9.33 upbm affinity estimate (log intensity, higher = more binding, comparable within an allelic series)"
19,ACCGGGGG,"9.04 upbm affinity estimate (log intensity, higher = more binding, comparable within an allelic series)"
20,ACCGTTTG,"9.44 upbm affinity estimate (log intensity, higher = more binding, comparable within an allelic series)"

# — publication PMC11006913
